{
  "source": "PubChem BioAssay AID1745847",
  "about": "(National Center for Advancing Translational Sciences (NCATS), 2022)",
  "note": "Hit rate of the full screen: of about 2,100 compounds, about 670 (32%) were called active. Not shown: some 50% with an inconclusive outcome. The list shows a part of the results. A number with no mark means an inactive call. Calls come from the whole dose curve; as a rule, active = well fitted inhibition curve with a large enough effect; inconclusive = small, poorly fitted or top-dose-only effect; inactive = no such curve, though single readings can be large or run the other way. % is set by controls: 0 for no effect and ±100 for the full control effect; potency is the fitted concentration of half-maximal effect.",
  "data": [
    {"test": "CMV-Luciferase Counterscreen for Inhibitors of ATXN expression; note: nearly all actives have a fitted effect of over 55% in size", "conditions": "HEK-293 CMV-luciferase reporter, luminescence, 24 h; series mostly up to 57.5 µM; activity change, negative = inhibition: at the top concentration", "values": [
      {"smiles": "Cc1cc(O)c(C(C)C)cc1N=Cc1ccccc1[N+](=O)[O-]", "activity change, negative = inhibition": "-23.9%"},
      {"smiles": "O=C(CSc1n[nH]c(-c2ccccn2)n1)Nc1ccccc1", "Potency": "7.94 µM (active)"},
      {"smiles": "COc1ccc(O)c(/C=N/NC(=O)c2ccc(CSc3nc(C)cc(C)n3)cc2)c1", "Potency": "2.82 µM (active)"},
      {"smiles": "Oc1c(Cl)cc(Cl)cc1/C=N/Nc1ncc(Br)cn1", "Potency": "2 µM (active)"},
      {"smiles": "O=C(O)CSc1cc(NS(=O)(=O)c2ccc(Cl)cc2)c2ccccc2c1O", "Potency": "28.2 µM (active)"},
      {"smiles": "COc1ccccc1N(CC(=O)N/N=C(\\C)c1ccccc1O)S(=O)(=O)c1ccc(C)cc1", "Potency": "11.2 µM (active)"},
      {"smiles": "O=C(Nc1nnc(-c2ccc(F)cc2)o1)c1cc(Cl)sc1Cl", "Potency": "10 µM (active)"},
      {"smiles": "CCc1ccc(CNC(=O)C2CCN(c3nnc(C)c4c(C)n(-c5ccc(C)cc5)nc34)CC2)cc1", "activity change, negative = inhibition": "-27.5%"},
      {"smiles": "COc1ccc(C)cc1Nc1nc(N)c2cc(OC)c(OC)cc2n1", "activity change, negative = inhibition": "-12.3% [at 11.4 µM]"},
      {"smiles": "CC(C)c1cccc(C(C)C)c1Nc1cn[nH]c1", "activity change, negative = inhibition": "-9.58% [at 11.4 µM]"},
      {"smiles": "C[C@@H]1CN([C@H](C)CO)S(=O)(=O)c2ccc(-c3ccc(C#N)cc3)cc2O[C@H]1CN(C)C(=O)Nc1cc(F)ccc1F", "Potency": "12.6 µM (active)"},
      {"smiles": "Cc1ccc(S(=O)(=O)Nc2cccc3cccnc23)c([N+](=O)[O-])c1", "activity change, negative = inhibition": "80.5%"},
      {"smiles": "CC(C)(C)c1nnc(N/N=C/c2ccccc2O)n(N)c1=O", "Potency": "1.26 µM (active)"},
      {"smiles": "Cc1[nH]c(=O)c(C(=O)/C=C/c2ccccc2)c2c1CCCC2", "Potency": "8.91 µM (active)"},
      {"smiles": "CCOc1ccc(-c2c[n+]3c(n2-c2ccccc2)CCCCC3)cc1", "Potency": "6.31 µM (active)"},
      {"smiles": "COc1ccc(N2CCN(C(=O)c3cc4c(C)nc5ccccc5c4o3)CC2)cc1", "Potency": "22.4 µM (active)"},
      {"smiles": "Cc1ccccc1S(=O)(=O)Cc1ccc(C(=O)N2CCN(c3cccc(C)c3C)CC2)o1", "Potency": "3.98 µM (active)"},
      {"smiles": "CC(C)CC(=O)NC(=S)NNC(=O)c1ccc(NC(=O)C2CCCCC2)cc1", "activity change, negative = inhibition": "8.7% [at 11.4 µM]"},
      {"smiles": "C/C(=N\\NC(=O)C(C)n1nc(C)c([N+](=O)[O-])c1C)c1ccccc1O", "note": "(stereo not given)", "Potency": "2.51 µM (active)"},
      {"smiles": "CC1CCN(Cc2c(C(=O)N/N=C/c3ccccc3O)nnn2-c2nonc2N)CC1", "Potency": "1.58 µM (active)"},
      {"smiles": "COc1ccc(/C=N/NC(=O)c2nc(-c3ccccc3)n(-c3ccccc3)n2)c(O)c1", "Potency": "8.91 µM (active)"},
      {"smiles": "CCn1c(C)cc(C(=O)COC(=O)c2ccccc2[N+](=O)[O-])c1C", "Potency": "22.4 µM (active)"},
      {"smiles": "CCc1ccc(-c2nc(CS(=O)CC(=O)NCc3ccco3)c(C)o2)cc1", "note": "(stereo not given)", "Potency": "0.501 µM (active)"},
      {"smiles": "O=C(c1ccc(-c2nnc(Nc3cccc(Cl)c3)c3ccccc23)cc1)N1C[C@H]2C[C@H](C1)c1cccc(=O)n1C2", "activity change, negative = inhibition": "46% [at 11.4 µM]"},
      {"smiles": "COc1cc(/C=C/C(=O)c2ccc(C)c([N+](=O)[O-])c2)cc(OC)c1O", "activity change, negative = inhibition": "-13.8%"},
      {"smiles": "Oc1c(CN2CCOCC2)cc(COCc2ccccc2)c2cccnc12", "Potency": "3.55 µM (active)"},
      {"smiles": "C=CCn1c(COc2ccccc2)nnc1SC(C)C(=O)N/N=C/c1cc(Cl)ccc1O", "note": "(stereo not given)", "Potency": "10 µM (active)"},
      {"smiles": "CN(/N=C/c1cc(Br)cc(Br)c1O)c1cccc(C(F)(F)F)n1", "Potency": "11.2 µM (active)"},
      {"smiles": "CCC(=O)NC(c1cc(Cl)c2cccnc2c1O)C(C)C", "note": "(stereo not given)", "Potency": "3.98 µM (active)"},
      {"smiles": "CCCCC1C(=O)CC[C@H]2[C@@H]1CC(=O)[C@@H]2C/C=C\\CCCC(=O)O", "note": "(stereo not given in full)", "activity change, negative = inhibition": "4.23% [at 11.4 µM]"},
      {"smiles": "COc1ccc(/C=N/Nc2cc(N3CCCC3)nc(N3CCCC3)n2)cc1", "activity change, negative = inhibition": "-17.8% [at 11.4 µM]"},
      {"smiles": "O=C(COc1ccccc1)NCC(=O)N/N=C/c1ccc(O)cc1O", "Potency": "14.1 µM (active)"},
      {"smiles": "O=C1C=C(Nc2ccccc2O)c2ccccc2C1=O", "Potency": "10 µM (active)"},
      {"smiles": "Nc1ccc(Oc2ccccc2-c2ccccc2)cc1", "Potency": "2 µM (active)"},
      {"smiles": "CN(C)C(=O)c1cccc(-c2cnc3c(NC=O)cc(-c4ccc(F)cc4)cn23)c1", "activity change, negative = inhibition": "49.3% [at 11.4 µM]"}
    ]}
  ]
}
